Inconclusive results are not listed. Entries that show only a call come without a potency. Activity calls are given as the source filed them. Calls follow the shape of the dose curve; as a rule, active = well fitted inhibition curve with a large enough effect; inconclusive = small, poorly fitted or top-dose-only effect; inactive = flat fitted curve, though single readings scatter.
Molecular target: Glutathione peroxidase 1 (Homo sapiens) (UniProt P07203)
Test: Primary qHTS Assay for Inhibitors of Recombinant Selenoprotein Glutathione Peroxidase 1 (GPX1) (AID 1845191); also: nearly all actives have a fitted effect of over 65% in size
Conditions: recombinant GPX1, GR-coupled NADPH fluorescence, 15 min; series mostly up to 48.8 µM; activity, negative = inhibition: at the top concentration
Source text: Assay Provider: Elias S.J. Arner MD PhD.
Department of Medical Biochemistry and Biophysics
Karolinska Institutet, Solna, Stockholm, Sweden
Selenoprotein glutathione peroxidases (GPX), like the ubiquitously expressed GPX1 and the ferroptosis modulator GPX4, enact their antioxidant activities by reducing hydroperoxides using glutathione. […] GPX1 and GPX4 inhibitors have thus shown promise as anti-cancer agents. Existing inhibitors are often promiscuous, or modulate GPX activity only indirectly, so novel direct inhibitors identified through screening against GPX1 and GPX4 could be valuable. Here, we developed optimized glutathione reductase (GR)-coupled GPX assays for the biochemical high-throughput screen (HTS) of almost 12,000 compounds with known mechanisms of action. Initial hits were triaged using a GR counter-screen, assessed for isoform specificity using a separate GPX2 assay, and were assessed for general selenocysteine-targeting activity using a thioredoxin reductase (TXNRD1) assay. With this suite of assays, we identified novel GPX1/GPX2- and GPX4-specific inhibitors and can here present a validated pipeline for future discovery research for selenoprotein-targeting agents.
SEQUENCE No. (e.g., 1, 2, 3, etc.); […] (e.g., Cells, Incubation, Reagent, etc.); VALUE; DESCRIPTION.
1; Reagent 1; 3 uL; GPx1 enzyme or no enzyme control in 1536-well, black, solid Greiner assay plate.
2; Compound; 25 nL; Kalypsis pin tool (Wako USA) equipped with a 1536-well pin head.
3; Incubation; 30 min; room temperature.
4; Reagent 2; 1 uL; 10 nM GPX1, 1 mM GSH, 0.5 mM CHP, 0.5 mM NADPH, 100 nM GR, 0.01% BSA substrate
5; Detection; Fluorescence; ViewLux microplate reader, excitation 340 nm and emission 450 nm.
6; Incubation; 15 min; room temperature.
7; Detection; Fluorescence; ViewLux microplate reader, excitation 340 nm and emission 450 nm.
NOTES (numbers refer to Sequence numbers above)
1. 3 uL of 16.66 nM GPX1 and 0.016% BSA in assay buffer (50 mM Tris-HCl, 2 mM EDTA (pH 7.5), 150 mM NaCl) was added to columns 3-48 of 1536-well assay plates using a BioRAPTR Flying Reagent Dispenser (Let's Go Robotics (LGR), Carlsbad, CA). A no-enzyme control (0.01% BSA in TES assay buffer) was added to columns 1-2.
2. 25 nL of test compounds and DMSO controls were added to each well with a pin tool (Kalypsys).
3. The assay plates were incubated for 30 minutes at room temperature.
4. 1 uL of master mix (500 nM glutathione reductase (GR), 5 mM reduced glutathione (GSH), 2.5 mM NADPH in assay buffer) was added. 1 uL of cumene hydroperoxide (CHP) ([2.5 mM] in 50% EtOH) was then added within 5 minutes to initiate the reaction. Final concentrations were: 10 nM GPX1, 1 mM GSH, 0.5 mM CHP, 0.5 mM NADPH, 100 nM GR, 0.01% BSA.
5. Initial fluorescence readout (t=0) at 340/450 nm was measured using a ViewLux multimodal detector (PerkinElmer, Waltham, MA).
7. Endpoint fluorescence readout (t=15) at 340/450 nm was measured 15 min after room temperature incubation.
Potency is read from the fitted curve at half-maximal effect.

Glutathione peroxidase 1 (Homo sapiens), sequence (P07203 whole entry, looked up): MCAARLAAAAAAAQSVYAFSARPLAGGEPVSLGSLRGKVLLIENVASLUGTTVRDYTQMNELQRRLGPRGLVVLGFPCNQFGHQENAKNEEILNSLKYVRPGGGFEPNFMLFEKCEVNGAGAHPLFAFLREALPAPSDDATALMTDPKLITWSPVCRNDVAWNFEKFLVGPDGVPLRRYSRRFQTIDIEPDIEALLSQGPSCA

Compound | outcome | activity, negative = inhibition | Potency
C=C[C@@]1(C)CC(=O)[C@]2(O)[C@@]3(C)[C@@H](O)CCC(C)(C)[C@@H]3[C@H](O)[C@H](OC(C)=O)[C@@]2(C)O1 | inactive | – | –
CN(C)CCOC(c1ccc(Cl)cc1)c1ccccn1 (stereo not given) | – | -17.6% (inactive) | –
O=C(CCCN1CC=C(n2c(=O)[nH]c3ccccc32)CC1)c1ccc(F)cc1 | – | – | inactive
CCCCCCCCCCC[C@@H](C[C@@H]1OC(=O)[C@H]1CCCCCC)OC(=O)[C@H](CC(C)C)NC=O | – | – | inactive
CCN1CCN(C(=O)N[C@@H](C(=O)N[C@@H]2C(=O)N3C(C(=O)O)=C(CSc4nnnn4C)CS[C@H]23)c2ccc(O)cc2)C(=O)C1=O | – | – | 11.4 µM (active)
Nc1nc(-c2ccccc2)c(Br)c(=O)[nH]1 | – | -12.5% (inactive) | –
OC1C(O)C(O)C(O)C(O)C1O (stereo not given) | – | -3.02% (inactive) | –
COc1ccc(C(=O)c2ccccc2)c(O)c1 | – | -8.03% (inactive) | –
CN(CCCN1c2ccccc2CCc2ccccc21)CC(=O)c1ccc(Cl)cc1 | inactive | – | –
O=C(O)CCC(=O)Nc1ccc(S(=O)(=O)Nc2nccs2)cc1 | inactive | – | –
C#C[C@]1(O)CC[C@H]2[C@@H]3[C@H](C)CC4=C(CCC(=O)C4)[C@H]3CC[C@@]21C | – | – | inactive
Cn1c(=O)c2[nH]c(Br)nc2n(C)c1=O | – | 4.17% (inactive) | –
CCCCCCCCCCCCSCCOCCO | – | -8.5% (inactive) | –
O=C(O)P(=O)(O)O | inactive | – | –
O=C1c2cccc3c2[C@H](CCC3)CN1[C@@H]1CN2CCC1CC2 | – | -12.3% (inactive) | –
OCCOCCN1CCN(C2=Nc3ccccc3Sc3ccccc32)CC1 | inactive | – | –
NC1CCN(c2nc3c(cc2F)c(=O)c(C(=O)O)cn3-c2ccc(F)cc2F)C1 (stereo not given) | inactive | – | –
Cc1c(-c2ccccc2)oc2c(C(=O)OCCN3CCCCC3)cccc2c1=O | – | -14.8% (inactive) | –
NS(=O)(=O)c1cc2c(cc1Cl)NC(CC1CCCC1)NS2(=O)=O (stereo not given) | – | -20.3% (inactive) | –
NC(N)=NCc1cccc(I)c1 | – | – | inactive

Compound | outcome | activity, negative = inhibition | Potency
CC[N+](C)(CC)CCOC(=O)C(O)(c1ccccc1)C1CCCCC1 (stereo not given) | inactive | – | –
CCCCC(CC)COC(=O)c1ccc(N(C)C)cc1 (stereo not given) | inactive | – | –
N#C/C(=C1\SCC(c2ccccc2Cl)S1)n1ccnc1 (stereo not given) | inactive | – | –
CNCCCCOc1ccccc1Cc1ccccc1 | – | -0.983% (inactive) | –
CCOc1ccccc1OCCN[C@H](C)Cc1ccc(OC)c(S(N)(=O)=O)c1 | – | – | inactive
O[C@@H](c1cc(C(F)(F)F)nc2c(C(F)(F)F)cccc12)[C@H]1CCCCN1 | – | 2.78% (inactive) | –
CCOC(=O)Nc1ccc2c(c1)N(C(=O)CCN1CCOCC1)c1ccccc1S2 | – | -19.4% (inactive) | –
CCO[C@@H]1O[C@H](C(COCc2ccccc2)OCc2ccccc2)[C@H](OCc2ccccc2)[C@H]1O (stereo not given in full) | inactive | – | –
CCCCCN=C(N)N/N=C/c1c[nH]c2ccc(OC)cc12 | – | 4.03% (inactive) | –
CCCCNc1ccc(C(=O)OCCOCCOCCOCCOCCOCCOCCOCCOCCOC)cc1 | inactive | – | –
CN(Cc1ccc(C(C)(C)C)cc1)Cc1cccc2ccccc12 | inactive | – | –
CC(=O)O[C@]1(C(C)=O)CC[C@H]2[C@@H]3C=C(C)C4=CC(=O)CC[C@]4(C)[C@H]3CC[C@@]21C | – | – | inactive
CCOc1ccccc1C(N)=O | inactive | – | –
CCCN(CCC)S(=O)(=O)c1ccc(C(=O)O)cc1 | inactive | – | –
CC[C@H](c1ccc(O)cc1)[C@@H](CC)c1ccc(O)cc1 | – | -27.8% (inactive) | –
NC(=O)c1ccccc1O | – | -5.89% (inactive) | –
NC(=O)C1(N2CCCCC2)CCN(CCCC(=O)c2ccc(F)cc2)CC1 | – | 4.13% (inactive) | –
CCCCCCCCCCCCOCCOCCOCCOCCOCCOCCOCCOCCOCCO | inactive | – | –
CCCCC(CC)COC(=O)/C=C/c1ccc(OC)cc1 (stereo not given) | – | -6.86% (inactive) | –
COC(=O)C(c1ccccc1Cl)N1CCc2sccc2C1 (stereo not given) | – | -12.1% (inactive) | –
